The record followed here is PubChem BioAssay (NCI).

About 83,000 compounds went through this panel and 20% of them were active in at least one assay; those are over-represented in the sample as a whole.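 Step 1: grow cells in 96-well plates. Step 2: add test compound at a single concentration. Step 3: incubate 48 h. Step 4: record percent growth.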 A number with no mark means an inactive call. Calls of active or inactive are those of the source. How the source made its calls: active means growth percent below 10; inactive means the rest.

Test systems include EKVX NSCLC; SN12C renal; UO-31 renal; TK-10 renal; ACHN renal; CAKI-1 renal; MOLT-4 leukemia; SR leukemia; CCRF-CEM leukemia; A498 renal.
Assay in all cases: NCI-60 one-dose screen, 48 h (100 = growth as untreated, 0 = no growth, -100 = all killed)
What all share (conditions): 10 µM unless noted

With `COc1c(O)cc2oc3cc(O)c(CC=C(C)C)c(O)c3c(=O)c2c1C/C=C(\C)CCC=C(C)C`, the growth in the experiment with EKVX NSCLC is 81.5%; in the experiment with SN12C renal, -8.91% (active); with UO-31 renal, 58.3%; in the experiment on TK-10 renal it was 37.3%; in the experiment with ACHN renal, 22.6%; in the experiment with CAKI-1 renal, 79.3%. Besides, the values for the growth with MOLT-4 leukemia and in the experiment on SR leukemia were 6.16% (active) and -18.2% (active), respectively.
On to `CC(C)[O-].CC(C)[O-].CN(CCN(C)Cc1cc(F)cc(F)c1[O-])Cc1cc(F)cc(F)c1[O-].[Ti+4]`, for which the growth in the experiment on EKVX NSCLC was -8.9% (active); in the experiment with SN12C renal it was 19.7%; in the experiment on UO-31 renal, -14.5% (active); in the experiment with TK-10 renal, -12.6% (active); in the experiment with ACHN renal, 9.76% (active); in the experiment with CAKI-1 renal it was -11.1% (active). In addition, the growth in the experiment on CCRF-CEM leukemia is 16.4%; in the experiment on SR leukemia, 1.21% (active).
As to `CCOC(=O)C1=NN(c2ccc(Cl)cc2)C2C3N(c4ccc(Cl)cc4)N=C(C(=O)OCC)N3c3ccccc3N12` (stereo not given), the growth in the experiment on EKVX NSCLC was 104%; with SN12C renal it was 111%; with UO-31 renal, 92.6%; in the experiment with TK-10 renal, 119%; in the experiment with ACHN renal, 121%; in the experiment on A498 renal it was 131%. In addition, the growth is 47.4% with MOLT-4 leukemia and 40.4% in the experiment with SR leukemia.
Turning to `CCCn1cnc2c1c(=O)n(CCCCC(C)=O)c(=O)n2C`, the growth is 108% with EKVX NSCLC; 124% in the experiment with SN12C renal; 80.9% with UO-31 renal; 114% in the experiment on TK-10 renal; 101% with ACHN renal; 103% in the experiment on CAKI-1 renal. Also, the growth in the experiment on CCRF-CEM leukemia is 109%; in the experiment with SR leukemia, 87.5%.
As to `O=C(N1CCC(CN=c2cc3n(-c4ccc(Cl)cc4)c4ccccc4nc-3cc2Nc2ccc(Cl)cc2)CC1)N1CC1`, the growth with EKVX NSCLC was -62.5% (active); with SN12C renal, -76% (active); in the experiment with UO-31 renal, -96.3% (active); in the experiment with TK-10 renal it was -42.9% (active); with ACHN renal, -71.7% (active); in the experiment on A498 renal, -59.9% (active). The growth with MOLT-4 leukemia was -22.6% (active); in the experiment with SR leukemia it was -74.5% (active).
On to `Cc1c(C(N)=O)sc2nc(SCC(=O)Nc3ccc(Cl)cc3)n(-c3ccccc3)c(=O)c12`, for which the growth in the experiment on EKVX NSCLC was 98.4%; in the experiment on SN12C renal, 95.2%; in the experiment on UO-31 renal, 121%; in the experiment with TK-10 renal, 52.8%; with ACHN renal, 106%; in the experiment on A498 renal, 192%. Moreover, the growth was 86.3% in the experiment with CCRF-CEM leukemia, 156% with MOLT-4 leukemia and 106% in the experiment with SR leukemia.
As to `COc1ccc2nccc(/C=C/c3ccnc4ccc(OC)cc34)c2c1`, the growth in the experiment with EKVX NSCLC is 105%; in the experiment on SN12C renal, 118%; in the experiment with UO-31 renal, 97%; in the experiment with TK-10 renal, 148%; in the experiment with ACHN renal, 102%; with A498 renal, 87.9%. Moreover, the growth is 59.6% with CCRF-CEM leukemia, 33.1% in the experiment with MOLT-4 leukemia and 21.4% with SR leukemia.
As to `O=C(/C=C/c1ccccc1Cl)c1ccc(O)cc1`, the growth in the experiment with EKVX NSCLC is 84.8%; in the experiment with SN12C renal, 67.3%; in the experiment on UO-31 renal it was 43.6%; with TK-10 renal it was 78.6%; in the experiment with ACHN renal it was 78.9%; with A498 renal it was 91.9%. In addition, the growth in the experiment on CCRF-CEM leukemia was 30.6%; with MOLT-4 leukemia, 55.1%; in the experiment with SR leukemia it was 27.9%.
In the case of `Clc1ccccc1[C@@H]1C[C@@H]2Cc3cc(Br)c4ccccc4c3N1O2`, the growth was 70% with EKVX NSCLC; 44.3% in the experiment on SN12C renal; 40.3% in the experiment on UO-31 renal; 63.6% in the experiment with TK-10 renal; 53.5% with ACHN renal; 40.4% with CAKI-1 renal. The growth is 17.2% in the experiment with MOLT-4 leukemia and 3.11% (active) in the experiment on SR leukemia.
In the case of `CCCCC(C#N)C(N)=O` (stereo not given), the growth in the experiment with EKVX NSCLC was 132%; in the experiment on SN12C renal, 101%; in the experiment with UO-31 renal, 87.8%; in the experiment with TK-10 renal, 107%; in the experiment with ACHN renal it was 110%; with A498 renal it was 122%. In addition, the growth was 95.8% in the experiment on CCRF-CEM leukemia, 90.2% in the experiment with MOLT-4 leukemia and 93.8% in the experiment on SR leukemia.
In the case of `O=C(CCc1nnc(SCc2ccccc2)s1)c1nc2ccccc2[nH]1`, the growth is 93.8% with EKVX NSCLC; 92.7% in the experiment with SN12C renal; 74.3% in the experiment on UO-31 renal; 95.8% in the experiment with TK-10 renal; 94.4% in the experiment with ACHN renal; 90.7% in the experiment with CAKI-1 renal. Further, the growth in the experiment with CCRF-CEM leukemia is 68.1%; with MOLT-4 leukemia it was 70.1%; with SR leukemia, 74.4%.
As for `COc1ccc(OC)c(/C=C/c2nc(=S)n(-c3ccc(Cl)cc3)[nH]2)c1`, the growth was 75.2% in the experiment with EKVX NSCLC; 66.2% with SN12C renal; 47.1% in the experiment on UO-31 renal; 88.8% in the experiment with TK-10 renal; 71.2% in the experiment with ACHN renal; 60.6% with CCRF-CEM leukemia. In the experiment on MOLT-4 leukemia, the growth was 52.8%.
`Clc1nc(Cl)c2ncn(-c3ccccc3)c2n1`: the growth in the experiment with EKVX NSCLC is 73.3%; with SN12C renal, 82%; in the experiment on UO-31 renal, -77.3% (active); with TK-10 renal, 71.9%; in the experiment on ACHN renal, 68.6%; with CAKI-1 renal, -79.9% (active). Moreover, the growth in the experiment on CCRF-CEM leukemia was 80.3%; in the experiment on MOLT-4 leukemia, 44.2%; with SR leukemia, 39%.
For `COc1ccc(OC)c2c1[nH]c(=O)c1c3ccccc3cn21`, the growth with EKVX NSCLC is -43.4% (active); with SN12C renal, -92.9% (active); with UO-31 renal it was -81.4% (active); with TK-10 renal, -83.4% (active); with ACHN renal it was -84.6% (active); in the experiment on A498 renal, 51.1%. Moreover, the growth in the experiment on CCRF-CEM leukemia is -48.7% (active); with MOLT-4 leukemia it was -15.7% (active); in the experiment on SR leukemia it was -6.08% (active).
For `CCOC(=O)c1c2c(c(C)n1Cc1ccccc1)-c1nc(N)ncc1CC2`, the growth in the experiment on EKVX NSCLC is 88.9%; in the experiment on SN12C renal, 102%; in the experiment with UO-31 renal, 79.7%; in the experiment on TK-10 renal, 103%; in the experiment on ACHN renal it was 92.2%; in the experiment with A498 renal, 88.2%. Further, the results for the growth in the experiment with CCRF-CEM leukemia, with MOLT-4 leukemia and in the experiment with SR leukemia were 93.7%, 95.7% and 86.2%, respectively.
Consider `CC/C(=C\c1ccc(N(C)C)cc1)c1nc2ccccc2c(=O)[nH]1`, for which the growth is 93% in the experiment with EKVX NSCLC; 106% in the experiment on SN12C renal; 108% in the experiment with UO-31 renal; 51.1% in the experiment with TK-10 renal; 93.4% in the experiment with ACHN renal; 118% in the experiment with A498 renal. Also, the results for the growth in the experiment with CCRF-CEM leukemia and in the experiment with MOLT-4 leukemia were 110% and 140%, respectively.
